# Results taken from PubChem BioAssay (NCATS).
# Several values for one entry are separate records, joined by “and”; a condition that tells them apart may be missing. Identical values can stand only once. Unmarked numbers belong to inactive results. Results filed as inconclusive are left out. Activity calls are given as the source filed them. Unless noted, calls come from the whole dose curve; as a rule, active = well fitted curve in either direction with a large enough effect (not every such curve was filed as active); inconclusive = small, poorly fitted or top-dose-only effect, or another doubt; inactive = flat fitted curve, though single readings scatter.
# How the values were obtained:
# [1] = AP1 Signaling Pathway (AID 357);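 note: ME-180 reporter cells stimulated with EGF at its EC50 level; % is set by controls: 0 for no effect and ±100 for the full control effect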
# Outline: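 A ratiometric CCF4 readout (405 nm excitation; 460 and 530 nm emission) quantified AP-1-driven beta-lactamase in ME-180 cells after 5 h with compound and EC50 EGF; AC50 values were derived for activators and inhibitors.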
# [2] = target: Cytochrome P450 1A2 (Homo sapiens) (UniProt P05177); test: p450-cyp1a2 (AID 410; calls by dose curve; note: potency is the fitted concentration of half-maximal effect;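 for activity change, negative = inhibition: -100% = full effect of reference inhibitor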)
# Outline: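 Inhibition was calculated relative to 57 uM furafylline (full inhibition). The reaction used human CYP1A2 at 20nM with Luciferin-ME at its Km, 100uM, driven by an NADPH-regenerating system for 60 min at room temperature.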
# [3] = NFAT Signaling Pathway (AID 444); conditions: Jurkat NFAT-bla M1, carbachol, beta-lactamase ratio, 5 h;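 note: carbachol stimulus at about its EC50 of 1 µM final; % is set by controls: 0 for no effect and ±100 for the full control effect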
# Outline: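 Read-out: CCF4 FRET ratio (460 nm/530 nm) after 1 h RT dye loading, used for %activity and AC50 from titration series. Cells: Jurkat NFAT-β-lactamase/M1 line, treated with compound plus 1 uM carbachol for 5 h, 37 °C.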
# [4] = target: Lysosomal acid glucosylceramidase (Homo sapiens) (UniProt P04062); test: Glucocerebrosidase-p2 (AID 348; in the data active = potency below about 10 µM; note: potency is the fitted concentration of half-maximal effect); conditions: purified GBA, blue fluorogenic substrate, 40 min
# Outline: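 Compounds titrated from 0.6 nM upwards against 0.2 nM enzyme in pH 5.9 citric acid/KH2PO4, taurocholate, tween-20; blue fluorogenic substrate 80 uM, 40 min room temperature, stopped and read Ex 365/Em 440 for AC50.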
# [5] = Cell Viability - Jurkat (AID 426;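 active = dose-dependent loss of cell ATP signal giving a full or clear fitted curve, ranked by lower potency value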;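 note: potency is the fitted concentration of half-maximal effect; cells exposed to compound for 40 hours at 37 °C before ATP read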); conditions: qHTS
# Outline: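 Seed 5000 Jurkat E6-1 cells/well; add compound; incubate 40 hr at 37 °C; add CellTiter-Glo; wait 20 min at room temperature; read luminescence. Fit concentration-response with Hill equation for AC50.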
# [6] = Cell Viability - MRC5 (AID 434; calls by dose curve;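 note: potency is the fitted concentration of half-maximal effect; cells exposed to compound for 40 hours at 37 °C; potency reflects cytotoxicity seen as loss of intracellular ATP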); conditions: MRC5 lung fibroblast viability, qHTS
# Outline: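 qHTS cytotoxicity in human lung fibroblast MRC5 cells; 40 hr treatment, 37 °C; cellular ATP by luciferase luminescence; DMSO = 0%, 100 uM tamoxifen = 100% inhibition; Hill-fit AC50.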
# [7] = Cell Viability - BJ (AID 421; calls by dose curve;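 note: potency is the fitted concentration of half-maximal effect; cells exposed to compound for 40 hours at 37 °C before readout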); conditions: BJ fibroblast viability, qHTS
# Outline: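 Luminescent ATP signal (CellTiter-Glo, 20 min at room temperature) served as the read-out of viable BJ cells after 40 hours of compound treatment. Responses were scaled between DMSO and 100 uM tamoxifen, and AC50 values were obtained by Hill modeling.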
# [8] = Cell Viability - SK-N-SH (AID 435; calls by dose curve; note: potency is the fitted concentration of half-maximal effect); conditions: SK-N-SH neuroblastoma cell viability qHTS
# Outline: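 CellTiter-Glo ATP luminescence, 20 min RT read; cells pre-plated 5 hr, compound 40 hr at 37 °C, 1500 cells/well, complete medium. Normalized DMSO = 0, 100 uM tamoxifen = 100% inhibition; Hill-fit AC50.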
# [9] = Cell Viability - Hek293 (AID 427;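 active = compounds whose dose-response curve shows a full or clear partial loss of cell viability, called from curve shape rather than a numeric limit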;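 note: potency is the fitted concentration of half-maximal effect; cells exposed to compound for 40 hours at 37 °C before reading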); conditions: qHTS
# Source text: NIH Chemical Genomics Center [NCGC]
# NIH Molecular Libraries Screening Centers Network [MLSCN]
# National Institutes of Environmental Health Sciences [NIEHS]
# National Toxicology Program [NTP]
# We have developed a 1536-well cell-based assay for quantitative high throughput screening (qHTS) against a number of cell lines to determine in vitro cytotoxicity of small molecules. This particular assay uses the Hek 293 cell line which is derived from human embryonic kidney cells (transformed with adenovirus).
# NCGC Assay Protocol Summary:
# The CellTiter-Glo luminescent cell viability assay (Promega) is a homogeneous method to measure the number of viable cells in culture. The end point readout of this assay is based on quantitation of intracellular ATP, an indicator of metabolic activity, using the luciferase reaction. Luciferase catalyzes the oxidation of beetle Luciferin to oxyluciferin and light in the presence of ATP. The luminescent signal is proportional to amount of ATP present.
# Using the CellTiter-Glo luminescent cell viability assay, the amount of cellular ATP was measured in the Hek293 cell line with complete culture medium following compound treatment for 40 hours. The assay was performed in opaque white Kalypsys 1536-well plates. In the screen, tamoxifen and doxorubicin were used as positive controls. Library compounds were measured for their ability to cause acute toxicity in the cell line, as reflected by a decrease in intracellular ATP levels, in a concentration-dependent manner. Data were normalized to the controls for basal activity (DMSO only) and 100% inhibition (100 uM tamoxifen). AC50 values were determined from concentration-response data modeled with the standard Hill equation.
# qHTS protocol fo CellTiter Glo Hek 293 cellular assay
# [Step] [Parameter] [Value] [Description]
# 2. Time; 5 hr; 37 °C incubation
# 4. Controls; 23 nL; Tamoxifen 0.34 uM to 100 uM & Doxorubicin 0.02 nM to 100 uM
# 5. Time; 40 hr; 37 °C incubation
# 6. Reagent; 5 uL; CellTiter Glo reagent
# 7. Time; 20 min; Room Temperature
# 8. Detection; Luminescence; Viewlux plate reader
# Keywords: cell viability, cytotoxicity, Hek293 cell line, luminescence, NTPHTS, NTPHTS_NCGC, NIEHS, EPA, DSSTox, MLSMR, MLSCN, NIH Roadmap, qHTS, NCGC
# [10] = Cell Viability - HepG2 (AID 433; calls by dose curve;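 note: potency is the fitted concentration of half-maximal effect; potency for ATP loss meaning cytotoxicity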); conditions: qHTS
# Outline: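 ATP luminescence (CellTiter-Glo) after 40 h compound exposure, 37 °C, HepG2, 1500 cells/well, complete medium. Normalized: DMSO = basal, 100 uM tamoxifen = 100% inhibition. AC50 via standard Hill equation.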
# Cytochrome P450 1A2 (Homo sapiens), sequence (P05177 whole entry, looked up): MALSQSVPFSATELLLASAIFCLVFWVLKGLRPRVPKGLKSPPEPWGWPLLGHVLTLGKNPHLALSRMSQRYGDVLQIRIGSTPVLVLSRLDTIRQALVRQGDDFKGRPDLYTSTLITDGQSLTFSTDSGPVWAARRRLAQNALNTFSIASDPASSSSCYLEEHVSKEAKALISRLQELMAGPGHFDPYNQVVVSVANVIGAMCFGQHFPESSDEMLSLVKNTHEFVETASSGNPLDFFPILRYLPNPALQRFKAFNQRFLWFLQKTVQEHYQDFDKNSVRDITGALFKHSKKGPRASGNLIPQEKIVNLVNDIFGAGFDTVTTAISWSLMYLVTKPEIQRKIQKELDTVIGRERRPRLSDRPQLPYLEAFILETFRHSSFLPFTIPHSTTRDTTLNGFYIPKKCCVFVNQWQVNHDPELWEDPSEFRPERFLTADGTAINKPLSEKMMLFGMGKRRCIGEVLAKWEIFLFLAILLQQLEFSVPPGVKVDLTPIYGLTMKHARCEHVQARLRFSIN
# Lysosomal acid glucosylceramidase (Homo sapiens), sequence (P04062 whole entry, looked up): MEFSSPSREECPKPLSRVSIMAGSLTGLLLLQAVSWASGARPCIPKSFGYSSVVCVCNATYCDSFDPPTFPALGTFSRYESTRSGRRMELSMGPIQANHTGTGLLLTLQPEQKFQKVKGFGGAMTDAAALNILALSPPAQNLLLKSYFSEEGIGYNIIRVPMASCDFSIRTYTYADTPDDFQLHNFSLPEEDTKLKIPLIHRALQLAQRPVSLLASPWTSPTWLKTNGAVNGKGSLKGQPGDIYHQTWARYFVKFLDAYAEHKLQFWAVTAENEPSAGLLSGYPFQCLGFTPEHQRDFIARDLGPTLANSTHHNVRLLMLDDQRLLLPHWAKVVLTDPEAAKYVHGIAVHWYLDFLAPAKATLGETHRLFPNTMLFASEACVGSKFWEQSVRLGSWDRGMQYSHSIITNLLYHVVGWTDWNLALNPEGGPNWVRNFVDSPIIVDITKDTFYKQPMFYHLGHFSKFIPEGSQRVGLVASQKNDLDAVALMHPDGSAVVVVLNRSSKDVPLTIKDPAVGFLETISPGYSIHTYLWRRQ
smiles,measurement,setting,value
Clc1cccc(N2CCNCC2)c1,outcome,[1],inactive
same,Potency,[2],15.8 µM (active)
same,"activity change, negative = inhibition",[3]; at 38 µM (top of the series),-4.86%
c1ccc(C2CC2)c(OCC2=NCCN2)c1,outcome,[1],inactive
same,Potency,[2],15.8 µM (active) and 25.1 µM (active)
CC[N+]1(C)CCCC(OC(=O)C(O)(c2ccccc2)c2ccccc2)C1 (stereo unspecified),outcome,[1],inactive
same,"activity change, negative = inhibition",[3]; at 17.2 µM (top of the series),-75.8% (active)
N#CC(C#N)=Cc1ccc(O)c(O)c1,outcome,[1],inactive
same,Potency,[2],15.8 µM (active) and 5.01 µM (active)
same,"activity change, negative = inhibition",[3]; at 38 µM (top of the series),-13.6%
CC(CCc1ccccc1)NC(C)C(O)c1ccc(O)cc1 (stereo unspecified),outcome,[1],inactive
Cc1ccc(S(=O)(=O)N[C@@H](CCCCN)C(=O)CCl)cc1,outcome,[1],inactive
same,Potency,[2],inactive
same,"activity change, negative = inhibition",[3]; at 38 µM (top of the series),-22.6%
Nc1ccncc1,outcome,[1],inactive
same,Potency,[2],inactive
same,"activity change, negative = inhibition",[3]; at 38 µM (top of the series),-3.97%
O=c1[nH]c2ccccc2n1CCCN1CCC(n2c(=O)[nH]c3cc(Cl)ccc32)CC1,Potency,[4],> 11.4 µM
same,outcome,[1],inactive
same,"activity change, negative = inhibition",[3]; at 7.69 µM (top of the series),-18.5%
same,"activity change, negative = inhibition",[3]; at 17.2 µM (top of the series),-16.6% and -16.4%
same,"activity change, negative = inhibition",[3]; at 38 µM (top of the series),-15.8%
c1ccc2c(c1)OCC(C1=NCCN1)O2 (stereo unspecified),outcome,[1],inactive
Fc1ccc(C(OCCN2CCN(CCCc3ccccc3)CC2)c2ccc(F)cc2)cc1,outcome,[1],inactive
Clc1ccc(COC(Cn2ccnc2)c2ccc(Cl)cc2Cl)cc1 (stereo unspecified),outcome,[1],inactive
same,Potency,[5],81.7 µM (active)
same,Potency,[6],95 µM
NN=C(N)N,outcome,[1],inactive
same,Potency,[2],inactive
same,"activity change, negative = inhibition",[3]; at 38 µM (top of the series),2.99% and 1.19%
Cc1cccc(C)c1NC1=NCCCS1,outcome,[1],inactive
same,Potency,[2],inactive
same,"activity change, negative = inhibition",[3]; at 38 µM (top of the series),-14.8%
COc1ccccc1N1CCNCC1,outcome,[1],inactive
same,Potency,[2],inactive
same,"activity change, negative = inhibition",[3]; at 38 µM (top of the series),-22.1%
CCCN1CCC[C@@H]2Cc3[nH]ncc3C[C@H]21,outcome,[1],inactive
same,Potency,[2],inactive
same,"activity change, negative = inhibition",[3]; at 17.2 µM (top of the series),24.4%
same,"activity change, negative = inhibition",[3]; at 38 µM (top of the series),7.41% and -8.14%
N[C@@H]1C[C@H]1c1ccccc1,outcome,[1],inactive
same,Potency,[2],15.8 µM (active)
same,"activity change, negative = inhibition",[3]; at 38 µM (top of the series),-3.2%
CCCN1CCC[C@@H]2Cc3nc(N)ncc3C[C@H]21,outcome,[1],inactive
same,Potency,[2],inactive
same,"activity change, negative = inhibition",[3]; at 38 µM (top of the series),-3.63%
O=[N+]([O-])c1cc([As](=O)(O)O)ccc1O,outcome,[1],inactive
same,Potency,[2],inactive
same,"activity change, negative = inhibition",[3]; at 17.2 µM (top of the series),-8.47%
Oc1cccc2cccnc12,Potency,[4],> 11.4 µM
same,"activity change, negative = inhibition",[2],-20% [at 11.4 µM]
same,Potency,[7],> 92 µM
same,Potency,[6],> 92 µM
same,Potency,[8],24.4 µM (active) and 28.1 µM (active)
same,"activity change, negative = inhibition",[3]; at 7.69 µM (top of the series),3.84%
C=C1CC[C@@]2(O)[C@H]3Cc4ccc(O)c5c4[C@@]2(CCN3CC2CC2)[C@H]1O5,outcome,[1],inactive
same,"activity change, negative = inhibition",[3]; at 17.2 µM (top of the series),-9.27%
CN(C)[C@@H]1C(=O)C(C(N)=O)=C(O)[C@@]2(O)C(=O)C3=C(O)c4c(O)cccc4[C@@](C)(O)[C@H]3C[C@@H]12,outcome,[1],inactive
NCC1(CC(=O)O)CCCCC1,outcome,[1],inactive
same,Potency,[2],inactive
same,"activity change, negative = inhibition",[3]; at 17.2 µM (top of the series),-5.52% and 10.6%
same,"activity change, negative = inhibition",[3]; at 38 µM (top of the series),3.24%
CNCC(O)c1ccc(O)cc1 (stereo unspecified),outcome,[1],inactive
same,Potency,[7],> 92 µM
same,Potency,[5],> 92 µM
same,Potency,[9],> 92 µM
same,Potency,[10],> 92 µM
same,Potency,[6],> 92 µM
same,Potency,[8],> 92 µM
same,"activity change, negative = inhibition",[3]; at 17.2 µM (top of the series),19.4%
COc1ccc(Cc2nccc3cc(OC)c(OC)cc23)cc1OC,outcome,[1],inactive
same,"activity change, negative = inhibition",[3]; at 17.2 µM (top of the series),-29.4%
CN1C[C@H](CNC(=O)OCc2ccccc2)C[C@@H]2c3cccc4c3c(cn4C)C[C@H]21,outcome,[1],inactive
same,"activity change, negative = inhibition",[3]; at 17.2 µM (top of the series),11.1%
COC1(CS(=O)c2ccccc2)CCN(CCc2c[nH]c3ccc(F)cc23)CC1 (stereo unspecified),Potency,[2],inactive
N[C@@H](Cc1ccc(N(CCCl)CCCl)cc1)C(=O)O,Potency,[7],> 92 µM
same,Potency,[5],18.3 µM (active)
CCn1cc(C(=O)O)c(=O)c2ccc(C)nc21,outcome,[1],inactive
same,"activity change, negative = inhibition",[3]; at 17.2 µM (top of the series),-8.77% and -6.5%
same,"activity change, negative = inhibition",[3]; at 38 µM (top of the series),12.2%
CCN(CC)C(=O)N[C@@H]1C=C2c3cccc4[nH]cc(c34)C[C@@H]2N(C)C1,outcome,[1],inactive
same,"activity change, negative = inhibition",[3]; at 38 µM (top of the series),-9.69% and -17.6%
O=c1[nH]c2ccccc2n1C1CCN(CCCC(c2ccc(F)cc2)c2ccc(F)cc2)CC1,Potency,[2],20 µM (active) and 31.6 µM (active)
CC[C@@H](CO)NC(=O)[C@@H]1C=C2c3cccc4c3c(cn4C)C[C@H]2N(C)C1,outcome,[1],inactive
same,"activity change, negative = inhibition",[3]; at 17.2 µM (top of the series),-12.8%
NCC(O)c1ccc(O)cc1 (stereo unspecified),Potency,[7],> 92 µM
same,Potency,[5],> 92 µM
same,Potency,[9],> 92 µM
same,Potency,[10],> 92 µM
same,Potency,[6],> 92 µM
same,Potency,[8],> 92 µM
